Each structure is given as a SMILES string. Inconclusive results are not listed. Activity calls are given as the source filed them.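 The calls were made as follows, unless noted: active = response below a set limit, under 55% cells CD8-positive and vesicle-bound, and CD8 cells' 90th-percentile brightness under 279; inactive = the rest.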

Assay [1] can be described thus: yeast TOR pathway RPL19A-GFP modulators, primary screen, cell-based, S. cerevisiae, multiplex flow cytometry (AID 1862; in the data active = percent of DMSO control GFP below about 86%;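 also: lower values mimic rapamycin by blocking the RPL19A rise seen in DMSO cells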). To be noted: S. cerevisiae RPL19A-GFP strain, flow cytometry fluorescence, 3 h; at 10 µM; stronger effect = lower value. In general terms: In flow cytometry, cells or beads pass a laser one at a time.
Assay [2] can be described thus: modulators of MEP2-GFP levels in yeast, primary screen, S. cerevisiae, multiplex flow cytometry (AID 1867;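 active = GFP response, as percent of the DMSO control, above the screen-wide mean plus 3 SD, about 139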;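 also: median GFP channel fluorescence of barcode-gated MEP2-GFP cells measured by flow cytometry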). The following applies: S. cerevisiae MEP2-GFP strain, 3 h, at 10 µM, stronger effect = higher value, 100% means same as DMSO wells.
The nature of assay [3]: modulators of CIT2-GFP expression in yeast, primary screen, S. cerevisiae, GFP fusion, multiplex flow cytometry (AID 1870;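 active = percent response above a set limit, the screen-wide mean plus 3 SD, cut at about 130% in these data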;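 also: barcoded CIT2-GFP strain pooled with four other GFP strains with rapamycin as positive control; median GFP fluorescence per well over plate mean of DMSO wells so 100% = DMSO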). The following applies: 3 h, at 10 µM, stronger effect = higher value.
Assay [4] in a line: modulators of LAP4-GFP expression in yeast, primary screen, S. cerevisiae, multiplex flow cytometry (AID 1873;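 active = GFP signal, as percent of the solvent control, above the screen mean plus 3 SD, about 149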). To be noted: 3 h, at 10 µM, stronger effect = higher value.
Assay [5] is described as follows: modulators of AGP1-GFP expression in yeast TOR pathway, primary screen, cell-based, multiplex flow cytometry, S. cerevisiae (AID 1887;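 active = GFP signal above the screen-wide mean plus 3 SD, that is over about 124.5% of the solvent control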;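 also: AGP1-GFP fusion strain of S. cerevisiae within a five-strain barcoded multiplex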). The following applies: 3 h, at 10 µM, stronger effect = higher value.
Assay [6] can be described thus: inhibitors of CD8+ T cell-vesicle binding, pilot screen, LFA-1/ICAM-1 modulator project, MLPCN validation set, flow cytometry (AID 2523).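 As to vesicle binding response: mean PE anti-B7-1 fluorescence of CD8+ cells relative to row control; 100% = QL9-loaded vesicles with DMSO vehicle in the same plate row.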 To be noted: 2C mouse CD8+ T cells, at 7 µM, stronger effect = lower value; double positive events: measured here: CD8+/vesicle+ event percentage.
Assay [7] concerns the target Integrin beta-1 (Homo sapiens) + Integrin alpha-4 (Homo sapiens) (UniProt P13612+P05556). Briefly: inhibition of HUTS-21 binding to VLA-4, pilot screen, VLA-4 allosteric modulator project, U937 cells, HUTS-21 mAb, flow cytometry, validation set (AID 2674;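 active = inhibition above 50%, about 3 SD of the validation set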;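 also: antibody binding induced by the VLA-4 ligand LDV present at three times its Kd; 0% = LDV ligand with antibody and no compound and 100% = antibody without LDV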). The following applies: HUTS-21 LIBS mAb binding, at 6.7 µM, stronger effect = higher value, binding induced by LDV ligand.
A short description of assay [8]: superoxide lowering in aged yeast cells, pilot screen, validation compound set (AID 2706;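 active = superoxide response below 65% of plate, a cut near 3 SD across the whole screen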;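 also: yeast exposed to compound for one week at 30 degrees C before staining; 100% = mean of all compound wells on the same plate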). The following applies: S. cerevisiae aging, superoxide DHE fluorescence; at 10 µM; stronger effect = lower value.
The target of assay [9] is Beta-adrenergic receptor kinase 1 (Homo sapiens) (UniProt P25098). Briefly: GRK2 binders displacing RNA aptamer, biochemical, validation, human GRK2, bead flow cytometry (AID 488806;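 active = aptamer binding inhibition above 30%, about 3 SD of noise from non-fluorescent compounds; inactive = inhibition at or below 30%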). To be noted: bead-bound GRK2, FAM-aptamer displacement, at 10 µM, stronger effect = higher value.
In assay [10] the target is Beta-2 adrenergic receptor (Homo sapiens) (UniProt P07550). The assay is described as follows: beta2AR agonists driving receptor internalization, pilot screen, cell-based, FAP fluorogen, flow cytometry, validation set (AID 504459;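 active = percent response above 42, roughly 3 SD of non-fluorescent test compounds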;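 also: agonist-driven loss of surface beta2AR via internalization measured by FAP dye flow cytometry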). To be noted: Am2.2-beta2AR cells, FAP surface receptor flow cytometry; at 10 µM; stronger effect = higher value.
Assay [11] concerns the target AP-2 complex subunit beta (Homo sapiens) (UniProt P63010). Briefly: inhibitors of arrestin peptide binding to AP2, pilot screen, biochemical, validation set, GST-AP2 beads, flow cytometry (AID 504541;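 active = inhibition above 54%, about 3 SD of non-fluorescent compounds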;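 also: AP2 carries R879A mutation and is captured from E. coli lysate; bead-bound FITC arrestin peptide fluorescence measuring arrestin peptide binding to AP2; 0% = DMSO wells and 100% = excess unlabeled arrestin peptide control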). The following applies: FITC arrestin peptide, at 10 µM, stronger effect = higher value, AP2 beta2 appendage fragment, R879A mutant.
Assay [12] can be described thus: yeast V-ATPase proton transport modulators, S. cerevisiae, pHLuorin, HTS validation (AID 504600; in the data active = response above about 15%;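 also: plate controls were DMSO for no effect and reference compound for full effect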). To be noted: S. cerevisiae pHLuorin cytosolic pH, at 10 µM, stronger effect = higher value.
Assay [13] has as its system anti-desmoglein-3 scFv antibody binding to human DSG3. The assay is described as follows: inhibitors of anti-DSG3 scFv binding to DSG3, pilot screen, biochemical, validation compound set, bead-based, flow cytometry (AID 588368;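 active = binding below the plate cutoff, the plate median minus 3 SD, with a reading above zero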;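 also: signal is the median channel fluorescence of bead-bound GFP antibody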). To be noted: Protein G beads, DSG3-Fc, scFv-GFP binding, at 10 µM, stronger effect = lower value.
Assay [14] can be described thus: inhibitors of fungal efflux pumps CDR1, CDR2, MDR1, pilot screen, validation compound set, multiplex, phenotypic (AID 588506;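 active = efflux inhibition above 0.42, the validation set average plus 4 SD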;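 also: Nile Red retained in cells so higher fluorescence means more efflux inhibition; 0 = negative control wells and 1 = enniatin B 25 µM full block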). To be noted: S. cerevisiae pump-expressing triplex, Nile Red efflux flow cytometry; at 10 µM; stronger effect = higher value; the pumps come from Candida albicans.
For assay [15], the target named is ATP-binding cassette sub-family B member 6 (Homo sapiens) (UniProt Q9NP58). The assay is described as follows: ABCB6 transporter inhibitors, pilot screen, K562-ABCB6 cells, flow cytometry, validation set (AID 588550;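 active = inhibition above the screen-wide mean plus 3 SD, about 51%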;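 also: 0% = DMSO wells and 100% = benzethonium chloride 70 µM positive control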). The following applies: K562-ABCB6 porphyrin accumulation, 1 h, at 10 µM, stronger effect = higher value.
The nature of assay [16]: promoters of myeloid differentiation in arrested cells, primary screen, cell-based, GFP/MAC1 double positive, flow cytometry, validation set (AID 588685;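 active = differentiation response of at least 50%, scaled between solvent and reference control, from cells with both markers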;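 also: compound exposure lasts four days before antibody staining and flow analysis; 0% = DMSO wells and 100% = 5 µM fulvestrant positive control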). The following applies: ER-HoxA9 marrow cells, stronger effect = higher value, normalized: vehicle 0, fulvestrant 100.

Integrin beta-1 (Homo sapiens) + Integrin alpha-4 (Homo sapiens), sequence (P05556 whole entry, looked up): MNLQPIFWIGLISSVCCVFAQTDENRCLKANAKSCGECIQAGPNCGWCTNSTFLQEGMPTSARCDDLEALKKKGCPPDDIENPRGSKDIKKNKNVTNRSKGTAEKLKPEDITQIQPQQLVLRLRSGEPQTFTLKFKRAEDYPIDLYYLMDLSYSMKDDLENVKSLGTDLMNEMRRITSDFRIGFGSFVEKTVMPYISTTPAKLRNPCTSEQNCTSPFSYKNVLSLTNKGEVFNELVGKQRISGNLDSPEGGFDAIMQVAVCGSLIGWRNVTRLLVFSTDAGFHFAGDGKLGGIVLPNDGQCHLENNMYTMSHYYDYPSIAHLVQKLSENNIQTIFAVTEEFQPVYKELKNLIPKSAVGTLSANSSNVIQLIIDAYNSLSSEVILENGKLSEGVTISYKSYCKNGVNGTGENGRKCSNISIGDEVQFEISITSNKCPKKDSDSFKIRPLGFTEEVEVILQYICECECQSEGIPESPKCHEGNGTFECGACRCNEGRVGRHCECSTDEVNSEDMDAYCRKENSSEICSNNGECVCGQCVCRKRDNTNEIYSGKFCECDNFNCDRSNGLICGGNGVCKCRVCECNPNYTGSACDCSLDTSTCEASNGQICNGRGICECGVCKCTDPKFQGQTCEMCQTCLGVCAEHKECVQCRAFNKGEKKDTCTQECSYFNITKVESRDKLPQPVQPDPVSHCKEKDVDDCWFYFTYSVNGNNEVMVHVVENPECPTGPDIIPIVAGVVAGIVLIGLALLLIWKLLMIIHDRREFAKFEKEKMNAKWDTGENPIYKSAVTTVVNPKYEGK
Integrin beta-1 (Homo sapiens) + Integrin alpha-4 (Homo sapiens), sequence (P13612 whole entry, looked up): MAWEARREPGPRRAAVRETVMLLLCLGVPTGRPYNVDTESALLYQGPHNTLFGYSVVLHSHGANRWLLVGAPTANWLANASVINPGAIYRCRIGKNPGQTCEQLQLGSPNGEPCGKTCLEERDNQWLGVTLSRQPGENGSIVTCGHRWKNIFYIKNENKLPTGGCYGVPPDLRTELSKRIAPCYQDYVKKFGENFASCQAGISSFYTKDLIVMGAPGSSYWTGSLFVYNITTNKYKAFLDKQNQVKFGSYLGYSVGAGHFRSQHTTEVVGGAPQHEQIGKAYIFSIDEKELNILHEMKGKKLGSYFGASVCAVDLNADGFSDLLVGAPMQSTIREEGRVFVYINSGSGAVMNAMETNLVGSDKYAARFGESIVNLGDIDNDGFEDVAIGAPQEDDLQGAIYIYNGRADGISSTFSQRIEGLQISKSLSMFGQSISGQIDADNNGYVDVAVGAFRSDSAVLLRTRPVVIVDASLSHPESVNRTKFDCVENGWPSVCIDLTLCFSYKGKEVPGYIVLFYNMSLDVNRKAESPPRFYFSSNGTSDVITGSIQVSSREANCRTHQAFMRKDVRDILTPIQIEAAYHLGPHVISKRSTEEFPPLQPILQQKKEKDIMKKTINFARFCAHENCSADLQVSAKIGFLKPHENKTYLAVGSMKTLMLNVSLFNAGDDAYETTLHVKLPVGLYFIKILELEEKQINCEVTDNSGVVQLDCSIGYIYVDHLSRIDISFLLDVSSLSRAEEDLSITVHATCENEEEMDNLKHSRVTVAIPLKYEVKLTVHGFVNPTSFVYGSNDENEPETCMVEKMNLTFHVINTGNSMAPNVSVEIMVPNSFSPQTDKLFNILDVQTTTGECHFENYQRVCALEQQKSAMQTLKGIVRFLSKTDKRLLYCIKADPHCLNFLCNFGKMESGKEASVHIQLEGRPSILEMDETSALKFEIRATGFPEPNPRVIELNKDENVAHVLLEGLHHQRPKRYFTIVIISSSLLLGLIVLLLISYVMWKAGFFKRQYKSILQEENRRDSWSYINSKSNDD
Beta-adrenergic receptor kinase 1 (Homo sapiens), sequence (P25098 whole entry, looked up): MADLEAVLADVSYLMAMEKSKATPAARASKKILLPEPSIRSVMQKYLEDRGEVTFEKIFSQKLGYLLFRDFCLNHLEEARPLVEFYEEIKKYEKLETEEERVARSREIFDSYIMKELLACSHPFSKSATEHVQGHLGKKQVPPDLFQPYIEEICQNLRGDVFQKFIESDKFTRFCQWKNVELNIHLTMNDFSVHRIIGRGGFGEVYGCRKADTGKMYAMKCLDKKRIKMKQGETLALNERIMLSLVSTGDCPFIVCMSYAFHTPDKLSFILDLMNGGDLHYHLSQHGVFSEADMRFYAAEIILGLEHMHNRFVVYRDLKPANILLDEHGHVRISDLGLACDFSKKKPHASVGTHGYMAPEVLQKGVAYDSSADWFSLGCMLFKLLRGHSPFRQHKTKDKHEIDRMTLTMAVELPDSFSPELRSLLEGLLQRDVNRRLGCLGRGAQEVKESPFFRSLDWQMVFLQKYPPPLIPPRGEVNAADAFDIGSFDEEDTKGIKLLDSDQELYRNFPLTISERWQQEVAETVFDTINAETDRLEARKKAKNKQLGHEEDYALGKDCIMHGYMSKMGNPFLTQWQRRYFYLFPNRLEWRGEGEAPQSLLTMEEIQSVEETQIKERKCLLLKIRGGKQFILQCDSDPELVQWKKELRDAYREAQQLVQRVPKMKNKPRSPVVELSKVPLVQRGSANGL
AP-2 complex subunit beta (Homo sapiens), sequence (P63010 whole entry, looked up, the tested form may be a part, one chain of several): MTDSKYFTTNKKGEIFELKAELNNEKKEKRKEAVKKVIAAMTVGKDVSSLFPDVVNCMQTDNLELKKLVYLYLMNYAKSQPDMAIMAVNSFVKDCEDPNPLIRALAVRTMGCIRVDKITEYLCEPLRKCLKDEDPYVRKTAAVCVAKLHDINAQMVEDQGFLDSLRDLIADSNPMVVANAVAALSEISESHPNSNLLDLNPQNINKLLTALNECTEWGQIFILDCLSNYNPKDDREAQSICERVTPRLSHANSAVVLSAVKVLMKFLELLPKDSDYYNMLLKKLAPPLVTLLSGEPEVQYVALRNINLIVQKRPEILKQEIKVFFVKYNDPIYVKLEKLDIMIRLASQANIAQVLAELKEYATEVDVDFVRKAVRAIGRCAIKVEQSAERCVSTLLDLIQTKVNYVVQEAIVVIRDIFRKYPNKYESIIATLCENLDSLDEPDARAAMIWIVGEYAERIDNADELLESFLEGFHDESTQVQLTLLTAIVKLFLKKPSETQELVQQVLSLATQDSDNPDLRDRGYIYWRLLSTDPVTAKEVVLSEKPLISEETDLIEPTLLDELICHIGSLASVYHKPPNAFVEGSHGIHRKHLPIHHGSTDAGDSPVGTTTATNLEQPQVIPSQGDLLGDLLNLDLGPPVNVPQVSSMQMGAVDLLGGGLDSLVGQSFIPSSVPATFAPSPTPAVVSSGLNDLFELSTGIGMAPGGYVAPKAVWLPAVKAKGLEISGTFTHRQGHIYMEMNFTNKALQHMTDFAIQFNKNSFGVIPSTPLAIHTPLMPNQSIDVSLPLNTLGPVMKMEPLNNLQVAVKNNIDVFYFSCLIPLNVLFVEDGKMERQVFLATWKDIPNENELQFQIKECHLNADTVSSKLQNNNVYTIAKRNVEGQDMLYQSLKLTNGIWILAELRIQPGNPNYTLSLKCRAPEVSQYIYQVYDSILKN
Beta-2 adrenergic receptor (Homo sapiens), sequence (P07550 whole entry, looked up): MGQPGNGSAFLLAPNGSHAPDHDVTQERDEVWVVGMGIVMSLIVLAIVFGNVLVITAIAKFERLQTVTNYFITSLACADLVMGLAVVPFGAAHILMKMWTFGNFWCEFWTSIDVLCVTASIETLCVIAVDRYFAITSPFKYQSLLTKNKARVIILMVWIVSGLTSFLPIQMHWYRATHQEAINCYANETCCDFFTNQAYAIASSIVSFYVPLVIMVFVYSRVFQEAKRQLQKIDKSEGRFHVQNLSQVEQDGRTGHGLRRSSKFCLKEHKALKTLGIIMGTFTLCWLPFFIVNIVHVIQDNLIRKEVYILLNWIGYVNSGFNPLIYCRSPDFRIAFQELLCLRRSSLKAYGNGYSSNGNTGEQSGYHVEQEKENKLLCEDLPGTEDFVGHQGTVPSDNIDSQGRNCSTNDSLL
ATP-binding cassette sub-family B member 6 (Homo sapiens), sequence (Q9NP58 whole entry, looked up): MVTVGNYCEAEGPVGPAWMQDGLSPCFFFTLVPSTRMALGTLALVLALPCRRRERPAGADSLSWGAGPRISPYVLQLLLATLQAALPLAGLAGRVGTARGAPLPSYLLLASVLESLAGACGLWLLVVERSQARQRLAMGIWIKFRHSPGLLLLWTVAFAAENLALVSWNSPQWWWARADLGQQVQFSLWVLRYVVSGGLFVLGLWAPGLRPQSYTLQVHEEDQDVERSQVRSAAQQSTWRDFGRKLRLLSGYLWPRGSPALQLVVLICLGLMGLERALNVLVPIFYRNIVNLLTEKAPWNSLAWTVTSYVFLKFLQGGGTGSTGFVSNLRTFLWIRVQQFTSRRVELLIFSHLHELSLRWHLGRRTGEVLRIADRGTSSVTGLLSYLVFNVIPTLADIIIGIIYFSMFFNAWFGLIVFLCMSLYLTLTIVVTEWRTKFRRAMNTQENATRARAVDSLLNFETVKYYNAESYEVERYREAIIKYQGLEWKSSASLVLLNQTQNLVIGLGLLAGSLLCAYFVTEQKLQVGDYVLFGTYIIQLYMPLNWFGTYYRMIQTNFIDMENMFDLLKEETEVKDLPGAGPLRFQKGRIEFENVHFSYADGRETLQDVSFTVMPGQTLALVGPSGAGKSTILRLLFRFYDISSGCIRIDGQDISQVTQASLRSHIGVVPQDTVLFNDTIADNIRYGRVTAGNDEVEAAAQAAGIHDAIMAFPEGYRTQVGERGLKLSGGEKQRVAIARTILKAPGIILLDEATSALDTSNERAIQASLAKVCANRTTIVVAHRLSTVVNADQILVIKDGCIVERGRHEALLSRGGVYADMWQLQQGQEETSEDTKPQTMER

What is called inhibition is the drop in the measured response relative to a control, in per cent. On to `O=C1c2ccccc2C2(c3ccccc3)NCCN12` (stereo not given), for which the percent of DMSO control GFP in [1] was 101% (inactive). The GFP response vs DMSO was 102% (inactive) in assay [2] and 95.9% (inactive) in assay [4]. The percent response of DMSO control in assay [3] was 109% (inactive). Further, the GFP response, % of DMSO in assay [5] was 99.8% (inactive). In assay [6], this molecule registered a double positive events of 59.5%. For the same molecule, the vesicle binding response in [6] is 122% (inactive). Besides, the inhibition in assay [7] was -14.5% (inactive); in assay [11], 6.52% (inactive); in [15], 3% (inactive). Moreover, the superoxide response (% of plate) in assay [8] is 92.9% (inactive). In addition, the aptamer binding inhibition in [9] was 0% (inactive). For the same molecule, the response was -0.82% (inactive) in assay [10] and 11.8% (inactive) in assay [12]. For the same molecule, in assay [13], the binding (% of control) was 104% (inactive). In addition, the efflux inhibition (fraction of control) in assay [14] was -0.19 (inactive). Besides, the differentiation response in [16] is -14.8% (inactive).

Regarding `CCCCOc1ccc(C(=O)CCN2CCCCC2)cc1`, in assay [1], the percent of DMSO control GFP is 109% (inactive). Also, the values for the GFP response vs DMSO in assay [2] and in [4] were 96.6% (inactive) and 126% (inactive), respectively. For the same molecule, the percent response of DMSO control in [3] was 97.6% (inactive). Also, in assay [5], the GFP response, % of DMSO was 78.8% (inactive). In addition, the double positive events in [6] came to 58.1%. Also, the vesicle binding response in assay [6] was 108% (inactive). Further, the inhibition in [7] was -9.13% (inactive); in assay [11], -10.4% (inactive); in assay [15], 7% (inactive). For the same molecule, in [8], the superoxide response (% of plate) was 83.9% (inactive). Further, the aptamer binding inhibition in assay [9] was -1% (inactive). Also, the response in assay [10] is 26.6% (inactive); in [12] it was 7.43% (inactive). Besides, the binding (% of control) in [13] was 104% (inactive). Further, the efflux inhibition (fraction of control) in assay [14] is 0.11 (inactive). Besides, the differentiation response in [16] was 4.2% (inactive).

Consider `O=C(O)c1ccc(C(=O)C(=O)c2ccccc2)cc1`, for which the percent of DMSO control GFP in assay [1] is 104% (inactive). In addition, the GFP response vs DMSO is 98.3% (inactive) in [2] and 101% (inactive) in assay [4]. For the same molecule, the percent response of DMSO control in assay [3] was 109% (inactive). In assay [5], the GFP response, % of DMSO is 102% (inactive). The molecule also gave a double positive events in assay [6] of 65.4%. Also, the vesicle binding response in [6] is 304% (inactive). Besides, the inhibition in [7] was -17.1% (inactive); in assay [11], 1.48% (inactive); in [15] it was -10% (inactive). In addition, the superoxide response (% of plate) in assay [8] is 110% (inactive). Further, the aptamer binding inhibition in assay [9] is 3% (inactive). The values for the response in [10] and in [12] were 4.67% (inactive) and 0.41% (inactive), respectively. For the same molecule, the binding (% of control) in assay [13] is 96.6% (inactive). For the same molecule, in assay [14], the efflux inhibition (fraction of control) was -0.01 (inactive). In assay [16], the differentiation response was -6.6% (inactive).

For the molecule `COc1ccc2c(c1)C=CC1(O2)N(CCO)c2ccccc2C1(C)C` (stereo not given), the percent of DMSO control GFP in assay [1] is 98.2% (inactive). Also, the figures for the GFP response vs DMSO in assay [2] and in [4] were 111% (inactive) and 124% (inactive), respectively. Moreover, the percent response of DMSO control in [3] is 104% (inactive). Moreover, the GFP response, % of DMSO in [5] is 117% (inactive). The double positive events in [6] is 62.1%. In addition, the vesicle binding response in [6] was 212% (inactive). Further, the inhibition in assay [7] is -55.6% (inactive); in assay [11], 13.6% (inactive); in [15], -25% (inactive). Also, the superoxide response (% of plate) in assay [8] was 108% (inactive). Also, in assay [9], the aptamer binding inhibition is 6% (inactive). The response in assay [10] is 43.9% (active); in assay [12], 7.05% (inactive). In addition, in [13], the binding (% of control) was 99.2% (inactive). Also, in assay [14], the efflux inhibition (fraction of control) was 0.04 (inactive). In addition, in [16], the differentiation response is -1.05% (inactive).

As to `COc1ccccc1N1CCN(CC(O)COc2cccc3ccccc23)CC1` (stereo not given), the percent of DMSO control GFP in assay [1] was 102% (inactive). In addition, the GFP response vs DMSO in assay [2] is 105% (inactive); in assay [4], 109% (inactive). For the same molecule, the percent response of DMSO control in [3] is 98.3% (inactive). In addition, in [5], the GFP response, % of DMSO is 118% (inactive). The molecule also came in with a double positive events in assay [6] of 64.3%. Moreover, the vesicle binding response in assay [6] is 192% (inactive). The inhibition in [7] was 8.25% (inactive); in assay [11] it was -5.11% (inactive); in [15], -4% (inactive). Moreover, the superoxide response (% of plate) in assay [8] was 97.5% (inactive). Also, the aptamer binding inhibition in assay [9] is 6% (inactive). For the same molecule, the response in [10] was -24.7% (inactive); in [12], 5.97% (inactive). In addition, the binding (% of control) in [13] is 107% (inactive). The efflux inhibition (fraction of control) in assay [14] is -0.09 (inactive). Further, the differentiation response in [16] is 4.86% (inactive).
